Shown is part of a subset that was picked to be rich in hits.
HIV RNase H inh-1: blocks HIV-1 RNase H cleavage of RNA/DNA duplex. RT-RNase H RNA/DNA duplex cleavage, fluorescence. inhibition, % at 10 µM. 65,000 tested, 1.9% active; in the data active means inhibition above about 50%
HIV RNase H inh-2: confirmation of HIV-1 reverse transcriptase RNase H inhibitors. shares compounds with HIV RNase H inh-1. Recombinant RT RNase H, fluorescent RNA/DNA duplex cleavage. inhibition, % at 10 µM. 1,000 tested, 39% active; in the data active means inhibition above about 48%
Starred values were filed as active, the others as inactive; ? = inconclusive.

SMILES | HIV RNase H inh-1 | others
CCCc1[nH]nc2c1C(c1ccc(OCCN3CCOCC3)c(OC)c1)C(C#N)=C(N)O2 (stereo not given) | 1.6
Cc1ccc2[nH]c(=O)c3cc(C(=O)N4CCN(C(=O)c5ccco5)CC4)sc3c2c1 | 35.9
CCCOc1ccccc1Nc1nnc(C)c(=O)[nH]1 | -7.6
Cc1csc2ncc(C(=O)NC(C)c3ccccc3)c(=O)n12 (stereo not given) | -23.1
CN(C)c1ccc(-c2nn3c(-c4ccc(Cl)cc4Cl)nnc3s2)cc1 | 42.6
O=C(CSc1nnc(CNc2ccccc2)o1)c1ccc2c(c1)OCCO2 | -81.3
O=c1nc(-c2ccccc2)n(-c2ccccc2)c2ncccc12 | -2.9
CC1(C)CC(=O)C(C(c2ccco2)C2C(=O)CC(C)(C)CC2=O)C(=O)C1 | 69.4* | HIV RNase H inh-2=31.6
CSCSC1=C(C#N)C(c2ccccc2Cl)C(C(C)=O)=C(C)N1 (stereo not given) | 70.0* | HIV RNase H inh-2=42.0
O=C(C1CCC(=O)N1Cc1ccccc1Cl)N1CCN(c2ccc(F)cc2)CC1 (stereo not given) | -29.4
CCn1c(SCC(=O)Nc2ccc3c(c2)OCCO3)nnc1-c1ccco1 | -1.1
CC1CCCC(C)N1c1nnc(NC(=O)Cn2c(=O)oc3ccccc32)s1 (stereo not given) | -4.1
Cn1c(N2CCN(C(=O)Nc3ccc(C(F)(F)F)cc3)CC2)nc2ccccc21 | 8.1
Clc1ccc(-c2ccc(-c3nn4c(-c5ccco5)nnc4s3)o2)cc1 | 98.6* | HIV RNase H inh-2=?
Cc1nnc2sc(-c3cccc4ccccc34)nn12 | -24.2
O=C(CSc1nnc(-c2ccc(F)cc2)o1)c1ccc2c(c1)OCCO2 | 58.8* | HIV RNase H inh-2=?
CCOC(=O)c1ccccc1NC(=O)CSc1nc2ccccc2o1 | -29.1
CC(C)Sc1nc2ccccc2n1CC(N)=O | -6.1
O=C(NC1CCCC1)C1CCCN1C(=O)Nc1ccc(Cl)cc1 (stereo not given) | -12.3
CCOC(=O)c1c(C)[nH]c(C(=O)CSc2nnc(CC(C)c3ccccc3)o2)c1C (stereo not given) | 71.9* | HIV RNase H inh-2=?
C=CCn1c(SCC(=O)NC(=O)NC2CCCC2)nnc1C1CCCCC1 | -3.6
O=C(CSc1ncc(-c2ccc(F)cc2)[nH]1)NCc1ccco1 | -4.3
C=CCc1c(C)[nH]c(=S)c(C#N)c1C | 77.2* | HIV RNase H inh-2=59.4*
CSc1nc2sc3c(c2c2nnnn12)CCC3 | 40.7
CCCNC(=O)c1ccccc1NC(=O)CN(c1ccccc1OCC)S(C)(=O)=O | -1.0
SMILES | HIV RNase H inh-1 | others
Cc1cc(CCN2CCC(=O)NC2=O)ccc1OC(C)C | -13.5
CCOC(=O)c1c(NC(=O)CSc2nnnn2CC)sc(C)c1C | -1.7
Cc1ccc(-c2nnn(CC(=O)N3CCCCC3)n2)c(-n2cnnn2)c1 | 82.1* | HIV RNase H inh-2=12.8
Cc1cc(NC(=O)CSc2nc3cc4c(cc3c(=O)n2CCc2ccccc2)OCO4)no1 | 78.1* | HIV RNase H inh-2=71.0*
COc1ccc2cc(S(=O)(=O)N3CCOCC3)ccc2c1 | -10.6
CCOC(=O)C1(C(F)(F)F)N=C(c2cccnc2)OC(N2CCOCC2)=N1 (stereo not given) | -4.1
COc1ccccc1N1CCN(S(=O)(=O)c2ccc(Cl)s2)CC1 | 0.4
Cc1cc(NC(=O)c2ccc3c(c2)C(=O)N(CCC(C)C)C3=O)no1 | 35.4
CCOC(=O)c1ccc2ncc(C(=O)OCC)c(NCc3ccco3)c2c1 | 4.0
CC1(C)NC(=O)NC2(C)NC(=O)NC(C)(C)C12 (stereo not given) | -12.0
COc1ccc(-c2[nH]ncc2-c2cnn(-c3ccccc3)c2)c(O)c1 | 0.5
Cc1ccc(S(=O)(=O)Nc2ccc(Br)cc2/C=N/n2cnnc2)cc1 | -2.1
COc1ccc2[nH]c(=O)c(CN(CCO)C(=O)c3ccccc3F)cc2c1 | -12.2
CCOC(=O)N1CCN(Cc2nc(-c3ccc(C)cc3)no2)CC1 | 3.0
COC(=O)CSc1nc2c(c(=O)n(C)c(=O)n2C)n1CCC(C)C | 74.5* | HIV RNase H inh-2=24.2
N#Cc1c(NC(=O)Cn2c(=O)oc3ccccc32)oc(-c2ccccc2)c1-c1ccccc1 | -11.8
CCc1ccc(NC(=O)c2ccc3c(c2)C(=O)N(Cc2ccco2)C3=O)cc1 | 43.2
Cc1ccc(Cl)cc1N1CCN(C(=O)CCS(=O)(=O)c2cccc3nonc23)CC1 | -6.1
COc1ccc(C(=O)NCC23C=CC(O2)C2C(=O)N(Cc4ccccc4)C(=O)C23)cc1 (stereo not given) | 1.0
COc1ccc(-c2cc(C(=O)NCCc3ccccc3)no2)cc1OC | -5.6
O=C(c1ccco1)N1CCN(C(=O)c2snc3ccc(Cl)cc23)CC1 | 86.4* | HIV RNase H inh-2=-3.1
CC1(C)C(=O)C2(CCCCC2)C(=O)OC1c1ccc(O)cc1 (stereo not given) | -4.6
O=C(OCN1C(=O)c2ccccc2C1=O)C1CCCCC1 | -29.9
Cc1ccc(Nc2nnc(SCC(=O)NCc3ccco3)s2)cc1 | 4.3
CCOc1ccc(S(=O)(=O)Nc2cccc(Cl)c2)cc1 | -55.3
SMILES | HIV RNase H inh-1 | others
Cc1oc(-c2ccc(Cl)cc2)nc1CN1CCCC(C(=O)N2CCN(C(=O)c3ccco3)CC2)C1 (stereo not given) | -8.5
CCn1c(Cc2ccccc2)nnc1SCC(=O)Nc1nccs1 | -12.7
COc1ccc2ccc(Oc3ncccn3)cc2c1 | -5.7
Cc1cc(NC(=O)c2ccc3c(c2)C(=O)N(C2CCCCC2)C3=O)no1 | 64.4* | HIV RNase H inh-2=25.2
Cn1c(C(C#N)C2=C(Cl)C(=O)N(c3ccccc3)C2=O)nc2ccccc21 (stereo not given) | 23.3
CS(=O)(=O)N(CC(=O)NCC1CCCO1)c1ccc(F)c(Cl)c1 (stereo not given) | 2.9
O=C(Nc1nnc(COc2ccccc2)s1)c1ccco1 | -7.8
CCn1c(SCC(=O)Nc2oc(-c3ccccc3)c(-c3ccccc3)c2C#N)nnc1-c1ccco1 | 64.1* | HIV RNase H inh-2=13.5
O=C(CN(Cc1ccccc1F)S(=O)(=O)c1ccc(Cl)cc1)NCCCO | -15.6
O=C(O)CC(NC(=O)C(c1ccccc1)c1ccccc1)c1ccco1 (stereo not given) | -11.9
CN(C)c1ccnc(SCc2ccccc2Cl)c1C#N | -66.4
O=C(CSc1nc2ccccc2[nH]1)Nc1ccccc1N1CCOCC1 | -2.7
Cc1ccc(CN2C(=O)CCC2C(=O)NC(C)C)cc1 (stereo not given) | -2.7
COc1ccccc1NS(=O)(=O)c1cc(C(=O)NCCN2CCOCC2)ccc1Cl | 5.0
Cc1cc(NC(=O)COC(=O)c2c(C)nn(Cc3ccccc3)c2Cl)no1 | 3.7
O=C(CCn1ccc2ccccc21)Nc1ccc(N2CCOCC2)cc1 | -8.6
CCOC(=O)CN1CC23C=CC(O2)C(C(=O)Nc2ccc(C(C)=O)cc2)C3C1=O (stereo not given) | -7.2
Cc1ccc(NC(=O)C2CCCN2S(=O)(=O)c2ccc(F)cc2)c(C)c1 (stereo not given) | -3.1
CCOc1ccc(N2Cc3ccccc3C2)cc1 | 72.5* | HIV RNase H inh-2=60.7*
CN1C(=O)c2ccccc2C(C(=O)NCC2CCCO2)C1c1c[nH]c2ccccc12 (stereo not given) | -2.9
N#Cc1cn(-c2ccccc2)nc1-c1ccccc1 | -9.4
COc1cc(C(=O)OCC(=O)Nc2cc(C)on2)ccc1OCc1ccccc1Cl | 51.7* | HIV RNase H inh-2=20.8
N#CC1=C2SCN(c3ccccc3)CN2C(=O)CC1c1ccccc1Cl (stereo not given) | 67.4* | HIV RNase H inh-2=26.0
O=C(CSc1nc2ncccc2[nH]1)NCc1ccccc1 | -8.9
Fc1ccccc1CSc1nc2ncccc2[nH]1 | 87.6* | HIV RNase H inh-2=60.4*
Cn1c(=O)n(C)c2cc(/C=N/n3cnnc3)ccc21 | 58.6* | HIV RNase H inh-2=0.0
CCOC(=O)COc1ccc(S(=O)(=O)N2CCc3ccccc3C2)cc1 | -8.6
CCCCN(C)CCCNC(=O)Cn1c(=O)sc2ccccc21 | -10.0
COc1ccc(CNC(=O)c2c(O)c3cccc4c3n(c2=O)CCC4)cc1 | -13.7

Compound activity from PubChem.
